# Test results published in PubChem BioAssay.
# Calls of active or inactive are those of the source.
# Experiments:
# [1] = tested on: Plasmodium falciparum Sir2 (PF13_0152, Sir2A); assay: Plasmodium falciparum Sir2A binding compounds – biochemical, small-molecule microarray, 635 nm fluorescence, primary screen (AID 1098); settings: fluorescence 635 nm, higher = more signal;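 note: score merges spot fluorescence intensity with its signal-to-noise ratio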
# [2] = probe aDKK1 binding to arrayed compounds – biochemical, biotinylated probe, 635/667 nm fluorescence, primary screen (AID 1099); settings: small-molecule microarray, higher = more signal;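 note: score merges 667nm spot fluorescence with signal to noise across triplicate slides; reference of the scale not given here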
# [3] = probe aCHRDL2 binding to arrayed compounds – biochemical, biotinylated probe, 635/667 nm fluorescence, primary screen (AID 1100); settings: small-molecule microarray, higher = more signal
# [4] = change in splice reporter luminescence, either direction, cell-based, HEK293, spliceosome inhibition project, primary screen (AID 1101); settings: HEK293 splicing luciferase reporter, 24 h, higher = more signal, called active from +8 up or from −8 down;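 note: HEK293 cells carrying a splicing-competent luciferase reporter gene; test concentration not given here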
# [5] = target: Fibroblast growth factor 10 (Homo sapiens) (UniProt O15520); assay: compounds binding fibroblast growth factor 10 – biochemical, small-molecule microarray, 635 nm fluorescence, primary screen (AID 1102); settings: FGF10 binding, fluorescence 635 nm, higher = more signal
# Sequence of Fibroblast growth factor 10 (Homo sapiens) (O15520 whole entry, looked up): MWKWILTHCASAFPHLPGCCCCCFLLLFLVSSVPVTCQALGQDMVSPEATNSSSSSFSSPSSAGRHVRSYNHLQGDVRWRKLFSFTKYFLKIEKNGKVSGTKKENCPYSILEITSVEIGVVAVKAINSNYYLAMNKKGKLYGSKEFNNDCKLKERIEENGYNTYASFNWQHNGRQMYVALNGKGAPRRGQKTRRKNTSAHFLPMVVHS
# [6] = tested on: glycogen synthase kinase-3 (GSK3A per assay name; protocol says GSK3B); assay: compounds binding glycogen synthase kinase-3 – biochemical, small-molecule microarray, 635 nm fluorescence, GSK3A, primary screen (AID 1103); settings: fluorescence 635 nm, higher = more signal; note: the record names both GSK3A and GSK3B
# [7] = target: Epidermal growth factor receptor (Homo sapiens) (UniProt P00533); assay: compounds binding epidermal growth factor receptor – biochemical, small-molecule microarray, 635 nm fluorescence, primary screen (AID 1104); settings: EGFR binding, higher = more signal;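 note: score merges 667 nm emission intensity with spot signal to noise over triplicate slides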
# Sequence of Epidermal growth factor receptor (Homo sapiens) (P00533 whole entry, looked up): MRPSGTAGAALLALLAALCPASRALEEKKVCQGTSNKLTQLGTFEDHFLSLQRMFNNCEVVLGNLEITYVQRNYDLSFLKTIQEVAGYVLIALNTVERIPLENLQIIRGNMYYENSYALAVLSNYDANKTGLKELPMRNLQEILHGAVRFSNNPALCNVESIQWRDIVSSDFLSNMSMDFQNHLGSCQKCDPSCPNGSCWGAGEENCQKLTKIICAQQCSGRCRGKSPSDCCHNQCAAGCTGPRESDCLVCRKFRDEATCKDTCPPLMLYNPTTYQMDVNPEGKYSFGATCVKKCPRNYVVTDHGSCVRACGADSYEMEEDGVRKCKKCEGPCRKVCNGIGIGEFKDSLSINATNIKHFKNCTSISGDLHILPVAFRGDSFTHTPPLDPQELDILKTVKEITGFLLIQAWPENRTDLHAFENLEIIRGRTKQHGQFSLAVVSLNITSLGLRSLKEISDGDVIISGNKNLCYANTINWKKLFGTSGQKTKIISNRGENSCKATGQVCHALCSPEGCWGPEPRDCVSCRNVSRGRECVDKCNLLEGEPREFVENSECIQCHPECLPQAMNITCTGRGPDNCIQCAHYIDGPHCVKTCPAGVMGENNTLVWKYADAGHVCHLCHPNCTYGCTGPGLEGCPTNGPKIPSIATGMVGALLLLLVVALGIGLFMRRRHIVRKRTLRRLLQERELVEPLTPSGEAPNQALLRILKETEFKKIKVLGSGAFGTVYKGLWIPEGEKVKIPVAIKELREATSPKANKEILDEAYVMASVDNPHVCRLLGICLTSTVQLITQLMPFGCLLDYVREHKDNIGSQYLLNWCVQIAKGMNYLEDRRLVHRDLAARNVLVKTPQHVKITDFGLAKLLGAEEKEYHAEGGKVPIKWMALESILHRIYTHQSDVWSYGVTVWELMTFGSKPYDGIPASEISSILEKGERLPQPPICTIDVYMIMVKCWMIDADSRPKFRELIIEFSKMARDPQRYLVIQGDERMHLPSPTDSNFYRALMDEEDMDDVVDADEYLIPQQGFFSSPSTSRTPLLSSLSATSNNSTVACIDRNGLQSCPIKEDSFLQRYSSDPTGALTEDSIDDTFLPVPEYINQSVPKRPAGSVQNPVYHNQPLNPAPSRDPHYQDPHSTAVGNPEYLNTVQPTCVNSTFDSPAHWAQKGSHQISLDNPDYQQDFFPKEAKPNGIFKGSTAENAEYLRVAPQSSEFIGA
# [8] = target: Follistatin-related protein 3 (Homo sapiens) (UniProt O95633); assay: compounds binding follistatin-related protein 3 – biochemical, small-molecule microarray, 635 nm fluorescence, primary screen (AID 1105); settings: FSTL3 binding, higher = more signal;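 note: score merges emission near 667 nm and signal to noise per printed spot across three slides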
# Sequence of Follistatin-related protein 3 (Homo sapiens) (O95633 whole entry, looked up): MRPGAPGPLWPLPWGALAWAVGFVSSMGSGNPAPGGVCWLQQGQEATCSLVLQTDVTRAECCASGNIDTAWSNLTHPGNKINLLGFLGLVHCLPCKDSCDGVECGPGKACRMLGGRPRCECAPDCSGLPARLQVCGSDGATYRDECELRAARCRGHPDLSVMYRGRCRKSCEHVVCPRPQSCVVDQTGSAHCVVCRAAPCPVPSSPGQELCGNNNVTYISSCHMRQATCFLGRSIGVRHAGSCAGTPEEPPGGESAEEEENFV
# [9] = target: Dickkopf-related protein 1 (Homo sapiens) (UniProt O94907); assay: small molecules binding DKK1 protein – biochemical, small-molecule microarray, 635 nm fluorescence scan, primary screen (AID 1106); settings: higher = more signal;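 note: score merges emission near 667 nm with signal to noise over three replicate slides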
# Sequence of Dickkopf-related protein 1 (Homo sapiens) (O94907 whole entry, looked up): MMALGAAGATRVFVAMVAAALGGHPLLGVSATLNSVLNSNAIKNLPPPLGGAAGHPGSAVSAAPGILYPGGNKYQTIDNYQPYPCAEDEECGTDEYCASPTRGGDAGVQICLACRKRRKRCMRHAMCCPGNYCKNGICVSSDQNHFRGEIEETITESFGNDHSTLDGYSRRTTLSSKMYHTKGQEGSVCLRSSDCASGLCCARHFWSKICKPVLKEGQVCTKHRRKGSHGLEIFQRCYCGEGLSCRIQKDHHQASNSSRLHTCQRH
# [10] = tested on: Inhibin beta A chain (activin A); assay: small molecules binding activin A – biochemical, small-molecule microarray, 635 nm fluorescence scan, primary screen (AID 1107); settings: INHBA, higher = more signal;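 note: mouse activin A protein probed at 4.33 µg/mL on printed slides; score merges bound-protein fluorescence near 667 nm with spot signal-to-noise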
SMILES,composite z-score [1],composite z-score [2],composite z-score [3],z-score [4],composite z-score [5],composite z-score [6],composite z-score [7],composite z-score [8],composite z-score [9],composite z-score [10]
C=CC[C@@]12N=C(c3ccc(OCCCO)cc3)O[C@@H]1c1ccccc1N(Cc1ccccc1)C2=O,1.55,1.36,1.08,-1.37 (inactive),1.26,1.34,0.657,1.48,0.904,1.12
CCCCC(O)C1C=CC2C(=O)N(C)C(=O)C2N1Nc1ccccc1 (stereo not given),0.236,0.304,0.411,0.94 (inactive),0.191,-0.0703,-0.319,0.0934,-0.8,1.24
COc1ccc([Si](C)(C)[C@H]2[C@H](CCO)O[C@@]3(C(=O)N(Cc4ccccc4)c4ccc(N(C=O)c5ccccc5)cc43)[C@@H]2C)cc1,0.638,0.0036,-0.19,-0.663 (inactive),0.651,-0.273,0.0677,0.618,0.167,0.2
C=CCC(OC(C)=O)[C@@H]1[C@@H](N(Cc2cc3ccccc3o2)C(=O)c2ccc(-c3ccccc3)cc2)c2cc(OCCCO)ccc2N1C(=O)c1ccc2ccccc2n1 (stereo not given in full),-0.148,0.0919,0.51,-0.0569 (inactive),-0.0302,-1.24,-0.0803,-0.205,0.157,1.33
CN(C)C(=O)[C@@]1(CCS(=O)(=O)c2ccccc2)N=C(c2ccc(OCCCO)cc2)O[C@H]1c1ccccc1N=[N+]=[N-],1.44,0.466,0.817,-0.445 (inactive),1.36,1.29,0.193,1.03,-0.0735,0.786
CCCC=C(CCC)[C@@H](NS(=O)(=O)c1ccc(Cl)cc1)c1ccccc1,0.6,0.619,0.951,-1.69 (inactive),-0.686,-1.03,-0.972,-1.29,-0.979,0.351
C=CC(CO)NC(=O)OCC1c2ccccc2-c2ccccc21 (stereo not given),0.193,-0.291,-0.475,0.406 (inactive),0.324,0.365,0.674,0.608,0.554,0.26
COC(=O)[C@@]1(Cc2ccc(OC)cc2)[C@H]2c3cc(C(=O)N4CCCC4)n(CCc4ccc(OC)c(Br)c4)c3C[C@H]2CN1C(=O)c1ccccc1,1.31,0.801,0.904,-0.947 (inactive),0.714,-0.199,0.0993,-0.457,-0.858,1.03
CN1C(=O)C2C(C1=O)C1C=C(c3ccc(CO)cc3)C2C(c2cccs2)N1C (stereo not given),0.609,0.0014,0.381,-0.516 (inactive),-0.0606,0.378,-0.2,-0.164,-0.0556,0.779
C#CCN=C(N)N,0.271,0.0623,-0.534,0.422 (inactive),0.528,0.605,0.527,0.918,0.861,0.548
COC(=O)c1ccc([C@H](NC(=O)c2ccccc2)[C@]2(C)C[C@H]2C2CCCCC2)cc1,0.135,0.343,1.24,0.736 (inactive),0.225,0.0377,-0.133,0.4,-0.532,0.795
C[N+](C)(C)CCCCCCNC(=O)[C@H]1C[C@H]2C(=O)NCC(=O)N2[C@H]1c1cccc(OCCO)c1,1.75,-0.149,0.0218,-0.34 (inactive),0.439,0.548,0.228,0.969,1.28,0.169
C=CCNC(=O)[C@H]1[C@@H]2C(=O)O[C@@H](c3ccccc3)[C@@H](c3ccccc3)N2[C@@H](c2ccc(O)cc2)[C@]12C(=O)Nc1ccc(C#CC3=CCCCC3)cc12,1.14,0.593,0.662,0.622 (inactive),0.703,1.13,0.859,0.696,0.909,1.31
C[N+](C)(C)CCCCCCNC(=O)[C@@H]1C[C@@H]2C(=O)N[C@@H](Cc3ccccc3)C(=O)N2[C@@H]1c1ccc(O)cc1,1.61,-0.409,-0.578,0.372 (inactive),1.21,0.89,0.776,1.48,0.92,0.633
CC(C)=CCN(C(=O)C#Cc1ccccc1)[C@H](CO)c1ccccc1,-0.117,-0.267,-0.693,7.56 (inactive),0.341,0.506,0.512,0.604,0.439,0.661
COC(=O)C(CC#Cc1ccc2c(c1)[C@]1(C(=O)N2)[C@H](c2ccc(O)cc2)N2[C@H](c3ccccc3)[C@H](c3ccccc3)OC(=O)[C@H]2[C@@H]1C(=O)N1CCc2cc(OC)c(OC)cc2C1)C(=O)OC,1.38,0.505,0.724,-0.541 (inactive),0.817,1.32,0.708,1.29,1.06,-0.0531
C=CC[C@@]1(C(=O)O)N=C(c2ccc(OCCCO)cc2)O[C@@H]1c1ccccc1CN=[N+]=[N-],0.802,0.682,0.062,-1.38 (inactive),0.397,0.828,0.583,1.17,0.592,1.15
O=C(NCCO)C1=C[C@H](Oc2ccccc2I)[C@@H](O)[C@H](NCc2ccc(F)cc2)C1,-1.55,-0.472,-0.552,-0.635 (inactive),1.61,-0.814,-0.201,-1.52,1.19,-2.01
CC1CC/C=C\[C@H]2OC34C=CCN(CCN5CCOCC5)C(=O)[C@H]3N(CCCCCCO)C(=O)[C@@H]4C2C(=O)O1 (stereo not given in full),0.195,-0.301,0.0746,0.433 (inactive),-0.721,-0.993,-1,-0.704,-0.355,0.516
C=CC[C@]1(C(=O)OC)N=C(c2ccc(OCCCO)cc2)O[C@H]1c1ccccc1N=[N+]=[N-],1.54,1.21,0.865,-1.4 (inactive),1.25,1.31,1.19,1.37,1.26,0.826
COC(=O)[C@@]1(Cc2ccc(F)cc2)[C@H]2c3cc(C(=O)N(C)C)n(CCO)c3C[C@H]2CN1C(=O)c1ccccc1,1.56,0.453,0.361,-0.773 (inactive),0.721,-0.532,-0.537,-0.918,-0.764,0.495
C[C@H]1NC(=O)C([C@@H](C)OCc2ccccc2)NC(=O)[C@@]23C(=O)N[C@@H](Cc4ccccc4)C2[C@H](C)[C@@]2(C)O[C@H]2C3/C=C/C/C=C\CNC1=O (stereo not given in full),0.0032,-0.333,-0.603,0.219 (inactive),0.699,-0.3,0.281,0.511,0.722,1.43
CC(C)N1CC=CC23O[C@@H]4C=CCCOC(=O)C4[C@H]2C(=O)N(CCCCCO)[C@@H]3C1=O (stereo not given in full),1.58,-0.188,0.317,-0.0254 (inactive),-0.347,-1.26,-0.575,-0.749,-1.06,0.559
CCCC=C(CCC)[C@@H](NC(=O)c1ccco1)c1ccc(C(=O)OC)cc1,0.851,0.241,1.01,-0.545 (inactive),1.08,1.3,0.0415,0.938,-0.18,0.46
C=C(COC)C(=O)CC[C@@H](OC(=O)c1cccnc1)c1cccc(OCCO)c1,0.709,0.119,0.618,3.33 (inactive),1.27,-0.284,-0.0749,0.652,0.284,1.37
CCCCC(=C=CC[C@H](O)c1ccc(OCCO)cc1)C[C@H](O)c1ccccn1,0.856,-0.0313,-0.112,0.107 (inactive),1.35,0.583,-0.229,0.416,0.215,0.669
COc1ccc(C#Cc2ccc3c(c2)[C@]2(C(=O)N3)[C@H](C(=O)Nc3nc4ccccc4s3)[C@H]3C(=O)O[C@H](c4ccccc4)[C@H](c4ccccc4)N3[C@@H]2c2ccc(OCCO)cc2)cc1,0.937,0.72,0.766,-0.126 (inactive),1.17,1.3,0.209,1.13,0.629,-0.37
C=CCOC(=O)[C@H]1[C@@H]2C(=O)O[C@@H](c3ccccc3)[C@@H](c3ccccc3)N2[C@@H](c2ccc(OCCOC(=O)[C@@H]3C[C@@H]4C(=O)N[C@@H](Cc5ccccc5)C(=O)N4[C@@H]3c3ccc(O)cc3)cc2)[C@]12C(=O)Nc1ccccc12,1.34,-0.271,-0.25,0.878 (inactive),1.18,1.29,0.328,0.953,0.973,-0.0812
